Hit rate of the full screen: of about 5,500 compounds, about 2,000 (36%) were called active. Not shown: some 18% with an inconclusive outcome. Cut-off read from the data, not from the text of the source: active = normalized growth mostly below about 0.91 (no sharp cut-off); inconclusive = no clear call, values can overlap the other calls; inactive = mostly above about 0.92. Some of the results follow.
Assay: chemical genetic growth profiling, strain panel (AID 1159580);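 note: tested at 20 µM; growth read once vehicle control cultures reached saturation at 30 °C; 1 = growth at the plate median or of vehicle wells; lower values mean less growth of the strain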
Details: growth OD

Measured: normalized growth

CC(=O)[C@@]1(O)CCC2C3C[C@H](C)C4=CC(=O)C=CC4(C)[C@@]3(F)[C@@H](O)C[C@@]21C (stereo partly drawn)
inactive: S. cerevisiae deletion strains, locus YJR066W, strain TOR1, stronger effect = lower value 0.936 | S. cerevisiae deletion strains, locus YKL009W, strain mrt4, stronger effect = lower value 1.01 | S. cerevisiae deletion strains, locus YKL068W, stronger effect = lower value 1.01 | S. cerevisiae deletion strains, locus YKL085W, strain MDH1 (second series), stronger effect = lower value 1.01 | S. cerevisiae deletion strains, locus YKL085W, strain MDH1, stronger effect = lower value 1.01 | S. cerevisiae deletion strains, locus YKL160W, strain elf1, stronger effect = lower value 0.976 | S. cerevisiae deletion strains, locus YKL190W, strain CNB1, stronger effect = lower value 0.988 | S. cerevisiae deletion strains, locus YKR001C, strain vps1, stronger effect = lower value 0.987 | S. cerevisiae deletion strains, locus YKR026C, strain gcn3, stronger effect = lower value 0.982 | S. cerevisiae deletion strains, locus YKR091W, strain srl3, stronger effect = lower value 0.956 | S. cerevisiae deletion strains, locus YLL001W, strain dnm1, stronger effect = lower value 1.01 | S. cerevisiae deletion strains, locus YLL026W, stronger effect = lower value 0.979 | S. cerevisiae deletion strains, locus YLL041C, strain sdh2, stronger effect = lower value 0.988 | S. cerevisiae deletion strains, locus YLR027C, strain aat2, stronger effect = lower value 0.978 | S. cerevisiae deletion strains, locus YLR039C, strain RIC1, stronger effect = lower value 1.03 | S. cerevisiae deletion strains, locus YLR058C, strain SHM2, stronger effect = lower value 1.01 | S. cerevisiae deletion strains, locus YLR102C, strain apc9, stronger effect = lower value 1 | S. cerevisiae deletion strains, locus YLR113W, strain HOG1, stronger effect = lower value 0.988 | S. cerevisiae deletion strains, locus YLR221C, strain rsa3, stronger effect = lower value 0.968 | S. cerevisiae deletion strains, locus YLR258W, strain gsy2, stronger effect = lower value 0.971 | S. cerevisiae deletion strains, locus YLR262C, strain YPT6 (second series), stronger effect = lower value 0.981 | S. cerevisiae deletion strains, locus YLR262C, strain YPT6, stronger effect = lower value 0.98 | S. cerevisiae deletion strains, locus YLR268W, strain sec22, stronger effect = lower value 0.991 | S. cerevisiae deletion strains, locus YLR320W, strain mms22, stronger effect = lower value 0.962 | S. cerevisiae deletion strains, locus YLR330W, strain CHS5, stronger effect = lower value 1 | S. cerevisiae deletion strains, locus YLR342W, strain FKS1 (second series), stronger effect = lower value 0.992 | S. cerevisiae deletion strains, locus YLR342W, strain FKS1, stronger effect = lower value 0.979 | S. cerevisiae deletion strains, locus YLR357W, strain rsc2, stronger effect = lower value 0.951 | S. cerevisiae deletion strains, locus YLR370C, strain arc18, stronger effect = lower value 0.982 | S. cerevisiae deletion strains, locus YLR371W, strain rom2, stronger effect = lower value 1 | S. cerevisiae deletion strains, locus YLR384C, strain iki3, stronger effect = lower value 0.981 | S. cerevisiae deletion strains, locus YLR418C, strain cdc73, stronger effect = lower value 1.02 | S. cerevisiae deletion strains, locus YML016C, strain PPZ1, stronger effect = lower value 1 | S. cerevisiae deletion strains, locus YML032C, strain rad52, stronger effect = lower value 0.996 | S. cerevisiae deletion strains, locus YML120C, strain ndi1, stronger effect = lower value 0.954 | S. cerevisiae deletion strains, locus YML124C, strain tub3, stronger effect = lower value 1.01 | S. cerevisiae deletion strains, locus YMR058W, strain fet3, stronger effect = lower value 0.983 | S. cerevisiae deletion strains, locus YMR078C, strain ctf18, stronger effect = lower value 1 | S. cerevisiae deletion strains, locus YMR125W, strain sto1, stronger effect = lower value 0.965 | S. cerevisiae deletion strains, locus YMR129W, stronger effect = lower value 0.964 | S. cerevisiae deletion strains, locus YMR205C, strain PFK2, stronger effect = lower value 0.975 | S. cerevisiae deletion strains, locus YMR223W, strain ubp8, stronger effect = lower value 1.04 | S. cerevisiae deletion strains, locus YMR231W, strain pep5, stronger effect = lower value 0.973 | S. cerevisiae deletion strains, locus YMR307W, strain GAS1, stronger effect = lower value 0.976 | S. cerevisiae deletion strains, locus YNL067W, strain RPL9B, stronger effect = lower value 0.993 | S. cerevisiae deletion strains, locus YNL071W, strain lat1, stronger effect = lower value 0.972 | S. cerevisiae deletion strains, locus YNL128W, strain TEP1, stronger effect = lower value 1.01 | S. cerevisiae deletion strains, locus YNL153C, strain GIM3, stronger effect = lower value 0.992 | S. cerevisiae deletion strains, locus YNL183C, strain NPR1, stronger effect = lower value 0.942 | S. cerevisiae deletion strains, locus YNL209W, strain ssb2, stronger effect = lower value 0.98 | S. cerevisiae deletion strains, locus YNL233W, strain BNI4, stronger effect = lower value 1 | S. cerevisiae deletion strains, locus YNL248C, strain rpa49, stronger effect = lower value 0.914 | S. cerevisiae deletion strains, locus YNL250W, strain rad50, stronger effect = lower value 1.03 | S. cerevisiae deletion strains, locus YNL271C, strain bni1, stronger effect = lower value 1.02 | S. cerevisiae deletion strains, locus YNL298W, strain CLA4, stronger effect = lower value 0.999 | S. cerevisiae deletion strains, locus YNL307C, strain MCK1, stronger effect = lower value 1.02 | S. cerevisiae deletion strains, locus YNL322C, strain KRE1 (second series), stronger effect = lower value 0.955 | S. cerevisiae deletion strains, locus YNR049C, strain mso1, stronger effect = lower value 0.951 | S. cerevisiae deletion strains, locus YNR052C, strain pop2, stronger effect = lower value 1.01 | S. cerevisiae deletion strains, locus YOL012C, strain htz1 0.807 | S. cerevisiae deletion strains, locus YOL147C, strain pex11, stronger effect = lower value 1.01 | S. cerevisiae deletion strains, locus YOR001W, strain rrp6, stronger effect = lower value 0.971 | S. cerevisiae deletion strains, locus YOR061W, strain CKA2, stronger effect = lower value 1.01 | S. cerevisiae deletion strains, locus YOR069W, strain VPS5, stronger effect = lower value 1 | S. cerevisiae deletion strains, locus YOR070C, strain gyp1, stronger effect = lower value 0.986 | S. cerevisiae deletion strains, locus YOR080W, strain dia2, stronger effect = lower value 0.975 | S. cerevisiae deletion strains, locus YOR083W, strain WHI5, stronger effect = lower value 0.974 | S. cerevisiae deletion strains, locus YOR106W, strain vam3, stronger effect = lower value 0.977 | S. cerevisiae deletion strains, locus YOR136W, strain idh2, stronger effect = lower value 1 | S. cerevisiae deletion strains, locus YOR144C, strain elg1, stronger effect = lower value 1 | S. cerevisiae deletion strains, locus YOR184W, strain ser1, stronger effect = lower value 1.01 | S. cerevisiae deletion strains, locus YOR231W, strain MKK1, stronger effect = lower value 1 | S. cerevisiae deletion strains, locus YOR265W, strain rbl2, stronger effect = lower value 0.974 | S. cerevisiae deletion strains, locus YOR270C, strain vph1, stronger effect = lower value 0.926 | S. cerevisiae deletion strains, locus YOR290C, strain snf2, stronger effect = lower value 0.944 | S. cerevisiae deletion strains, locus YOR316C, strain cot1, stronger effect = lower value 1.01 | S. cerevisiae deletion strains, locus YPL051W, strain arl3, stronger effect = lower value 0.985 | S. cerevisiae deletion strains, locus YPL055C, strain LGE1, stronger effect = lower value 0.993 | S. cerevisiae deletion strains, locus YPL078C, strain atp4, stronger effect = lower value 0.992 | S. cerevisiae deletion strains, locus YPL106C, strain sse1, stronger effect = lower value 0.922 | S. cerevisiae deletion strains, locus YPL240C, strain hsp82, stronger effect = lower value 0.975 | S. cerevisiae deletion strains, locus YPL256C, strain CLN2, stronger effect = lower value 0.981 | S. cerevisiae deletion strains, locus YPR119W, strain clb2, stronger effect = lower value 1.01 | S. cerevisiae deletion strains, locus YPR141C, strain kar3, stronger effect = lower value 1.01 | S. cerevisiae deletion strains, locus YPR163C, strain tif3, stronger effect = lower value 1.01 | S. cerevisiae deletion strains, locus YPR167C, strain met16, stronger effect = lower value 1.02 | S. cerevisiae deletion strains, strain wtn01, stronger effect = lower value 1.01 | S. cerevisiae strains, strain wild type, stronger effect = lower value 0.987
